Data published in ChEMBL document CHEMBL3988442, “University of Dundee, Small-Polar-MMV Screening Library” (2021).

Experiments:
[1] = target: T1, Aspartate--tRNA(Asp/Asn) ligase (Mycobacterium tuberculosis (strain ATCC 25618 / H37Rv)) (UniProt P9WFW3); assay: Assay for Asp RNA synthetase-1 from Mycobacterium tuberculosis; type: functional; parameters: scale not given: direction of the effect not stated beside the values; details: 30 µM; also: in the data most compounds retested in dose-response had high values
T1 sequence (whole entry): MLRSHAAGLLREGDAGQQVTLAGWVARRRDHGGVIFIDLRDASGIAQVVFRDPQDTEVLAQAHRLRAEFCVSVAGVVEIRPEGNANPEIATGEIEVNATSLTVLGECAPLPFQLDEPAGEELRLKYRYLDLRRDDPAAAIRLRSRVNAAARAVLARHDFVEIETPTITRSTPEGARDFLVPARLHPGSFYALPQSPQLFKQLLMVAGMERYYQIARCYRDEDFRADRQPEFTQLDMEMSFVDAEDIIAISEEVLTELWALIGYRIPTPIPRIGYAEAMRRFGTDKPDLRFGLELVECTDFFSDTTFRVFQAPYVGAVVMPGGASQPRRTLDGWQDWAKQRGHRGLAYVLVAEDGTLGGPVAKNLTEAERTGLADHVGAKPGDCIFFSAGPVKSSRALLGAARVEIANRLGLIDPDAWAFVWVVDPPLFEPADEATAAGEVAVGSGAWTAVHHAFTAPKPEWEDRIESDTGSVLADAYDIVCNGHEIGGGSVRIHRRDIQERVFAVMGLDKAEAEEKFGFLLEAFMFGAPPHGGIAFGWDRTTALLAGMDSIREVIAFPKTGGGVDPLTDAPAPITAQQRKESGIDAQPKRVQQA

[2] = target: Shiga toxin 2 (Escherichia coli O157:H7) (UniProt P09385+P09386); assay: E. coli 0.157:H7 Shiga Toxin SOP - stx2 screening assay; type: functional; parameters: scale not given: direction of the effect not stated beside the values; details: 30 µM

SMILES	Percent Effect [1]	Percent Effect [2]
CC(C)c1nc(C2CCCN2Cc2ccn(C)c(=O)c2)no1 (centres undefined)	3.39%	-44.4%
COc1cccc(C(=O)N2CCc3ncnc(C)c3CC2)c1	-1.32%	-12%
O=S(=O)(c1cccs1)N1CC[C@H](O)[C@@H]1Cc1ccncc1	-0.474%	2.87%
Cn1cc(CN2CC3(CCN(C(=O)c4ccoc4)C3)C2)cn1	-2.07%	-8.68%
CN(C)C(=O)C1CN(Cc2cscn2)CCN(S(C)(=O)=O)C1 (centres undefined)	0.521%	-12.3%
COCCCNC(=O)CCn1nc(C)c2ccccc21	-2.88%	-11.5%
O=S(=O)(C1CC1)N1CCO[C@H]2[C@H](OCCN3CCCC3)CC[C@@H]21	2.59%	-32.7%
CCn1cc(NC(=O)NCC(O)CN2CCCCC2)cn1 (centres undefined)	-0.173%	21.2%
Cc1cccc(C(=O)N2CCN(S(C)(=O)=O)[C@@H](C)C2)c1C	-3.1%	-11.5%
CN(CC(=O)N1CCC(Oc2ccccc2)CC1)c1cnccn1	0.175%	-7.36%
COCCC(=O)N1C[C@@H]2COC[C@]2(COCc2cccnc2)C1	2.14%	-6.81%
O=C(c1cccc2c1OCCO2)N1CCCC(n2ccnc2)C1 (centres undefined)	-1.01%	21.1%
CCN(CC1CCOC1)C(=O)Nc1ccc(OC)nc1 (centres undefined)	4.72%	-156%
CC(C)n1c(C2CCCN(CCS(C)(=O)=O)C2)nc2ccccc21 (centres undefined)	0.943%	17.6%
CCN1CCCN(C(=O)c2cnc(OC(C)C)c(Cl)c2)CC1	-0.365%	-50.8%
CC(CNC(=O)N1CCSCC1)Cc1cccs1 (centres undefined)	1.56%	6.01%
Fc1cnc(N2CCOC3(CCN(Cc4ccsc4)CC3)C2)nc1	14.1%	-18%
